DAX1 inh-1: NR0B1 (DAX1) inhibition | P51843 | HEK293 Gal4-DAX1 luciferase reporter, luminescence | inhibition, % at 6.75 µM | hit rate 0.99% among 340,000 | AID 504766;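 active = inhibition above the mean over all tested compounds plus 3 SD, cut at about 4.2% in these data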;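 note: 0% = DAX1-transfected cells with DMSO and 100% = empty-vector control cells with DMSO; inhibition shows as a rise in luminescence from relieved DAX1 repression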
Target sequence (P51843 207-470 limits assumed): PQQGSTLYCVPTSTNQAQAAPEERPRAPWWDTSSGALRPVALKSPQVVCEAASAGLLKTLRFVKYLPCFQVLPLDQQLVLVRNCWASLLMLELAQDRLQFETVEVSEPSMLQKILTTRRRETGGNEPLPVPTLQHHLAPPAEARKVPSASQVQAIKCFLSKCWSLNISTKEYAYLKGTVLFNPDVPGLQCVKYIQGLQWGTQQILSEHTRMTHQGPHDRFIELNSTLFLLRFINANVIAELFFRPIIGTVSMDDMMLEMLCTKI
hcDAF-12 act: H. contortus DAF-12 activation, primary screen; activation, % at 6.8 µM; HEK293 hcDAF-12 lit1-tk-luc reporter, luminescence; 0% DMSO, 100% Δ7-dafachronic acid; hit rate 1.4% among 370,000;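 active = activation above the mean of all tested compounds plus 3 SD, cut at about 5.5% in these data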;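 note: 100% = response to 3 µM Δ7-dafachronic acid high control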
ssDAF-12 act: activators of S. stercoralis DAF-12 nuclear receptor. HEK293 ssDAF-12/GRIP1 lit1-tk-luc reporter, luminescence; % of 3 µM dafachronic acid response. activation, % at 6.8 µM. hit rate 1% among 370,000;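 active = activation above the mean over all tested compounds plus 3 SD, cut at about 0.9% in these data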;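 note: 0% = DMSO-only wells and 100% = 3 µM delta7-dafachronic acid wells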
DAX1 inh-2: inhibitors of DAX1 repression of SF-1 activated StAR promoter. HEK293T StAR-luciferase reporter, SF-1/DAX-1 repression relief. inhibition, % at 6.8 µM. hit rate 1.1% among 370,000;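 active = inhibition above the mean over all tested compounds plus 3 SD, cut at about 3.6% in these data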;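 note: 0% = DAX-1 cells with DMSO and 100% = cells lacking DAX-1 with DMSO; higher inhibition means more luminescence from relief of DAX-1 repression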
hgDAF12 agonist: activates the H. glycines DAF-12 receptor ligand-binding domain | HEK293 GAL4-hgDAF12 UAS-luciferase reporter, agonist luminescence; normalized to butyrate control | activation, % at 6.8 µM | hit rate 1.8% among 370,000 | AID 687014;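 active = activation above a cutoff set at the mean of all screened compounds plus 3 SD, cut at about 10% in these data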;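 note: 0% = DMSO wells and 100% = sodium butyrate wells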
Wee1 stabilizer: human Wee1 degradation inhibition, primary screen; P30291; HeLa Luc-Wee1K328M stability, luciferase luminescence; 100% = proteasome inhibitor MG132 effect; reporter increase, % at 5 µM; hit rate 1.2% among 220,000;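 active = activation above the mean of all tested compounds plus 3 SD, set per screening run, cut at about 8.8% in these data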;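 note: cells exposed to compound for 20 h before luminescence read; 0% = DMSO alone and 100% = MG132 at 30 µM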
DAX1 conf: confirmation of human DAX1 (NR0B1) inhibitors; HEK293T StAR-promoter luciferase reporter, SF-1/DAX-1 repression; hit rate 87% among 2,400; inhibition, % at 6.8 µM; shares compounds with DAX1 inh-2;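 active = inhibition above the average of every tested compound plus 3 SD, cut at about 3.8% in these data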;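 note: 0% = DAX-1 cells with DMSO and 100% = no DAX-1 control cells with DMSO; active compounds raise luminescence by relieving repression of the StAR reporter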
Target sequence (P51843 whole entry, looked up): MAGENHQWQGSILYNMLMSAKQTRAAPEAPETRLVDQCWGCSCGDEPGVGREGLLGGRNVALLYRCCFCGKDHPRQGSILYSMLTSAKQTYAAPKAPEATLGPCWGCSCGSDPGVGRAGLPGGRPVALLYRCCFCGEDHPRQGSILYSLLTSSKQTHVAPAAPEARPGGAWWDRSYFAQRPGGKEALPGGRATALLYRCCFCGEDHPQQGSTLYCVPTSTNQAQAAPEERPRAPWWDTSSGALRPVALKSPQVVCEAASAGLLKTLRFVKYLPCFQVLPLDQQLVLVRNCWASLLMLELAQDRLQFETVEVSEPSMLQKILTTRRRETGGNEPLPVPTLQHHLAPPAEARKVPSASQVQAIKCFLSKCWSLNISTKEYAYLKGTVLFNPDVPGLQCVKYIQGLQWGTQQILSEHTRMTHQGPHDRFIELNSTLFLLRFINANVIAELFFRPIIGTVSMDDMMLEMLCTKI
SF1 mutant ctr: counter-screen for DAX1 inhibitors: nonselective inhibitors with SF-1 AF2 mutant | shares compounds with DAX1 inh-2 | HEK293 StAR-luciferase, luminescence | inhibition, % at 6.8 µM | hit rate 78% among 2,400;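 active = inhibition above the mean of all tested compounds plus 3 SD, cut at about 3% in these data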;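 note: 0% = DAX-1 transfected cells with DMSO and 100% = cells without DAX-1 with DMSO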
Starred values were filed as active, the others as inactive; x = not tested or not shown. Hits are enriched below; roughly 4.6% of the tested compounds scored in any of these assays.

SMILES | DAX1 inh-1 | hcDAF-12 act | ssDAF-12 act | DAX1 inh-2 | hgDAF12 agonist | Wee1 stabilizer | DAX1 conf | SF1 mutant ctr
Cc1cc(C)n(-c2ccc(C(=O)Nc3ccccn3)cc2)n1 | -0.1 | 4.5 | -0.1 | 4.7* | 12.3* | 5.2 | 11.1* | 5.4*
COc1ccc(CC2=C(O)c3ccccc3C(=O)C2=O)cc1 | -0.5 | -0.2 | -1.4 | 0.8 | 0.5 | x | x | x
CSCCC(c1nc2ccccc2[nH]1)n1c(=O)c(-c2cc3ccccc3[nH]2)nc2ccccc21 (configuration not stated) | x | 2.6 | -0.1 | -0.9 | 1.5 | x | x | x
Cc1ccc(NC(=O)C(=O)NCCCN2CCCC2=O)cc1 | 0.5 | 4.7 | -0.3 | 6.5* | 12.5* | x | 9.7* | 6.5*
CN(C)CCN(C(=O)c1ccc2c(c1)CCCC2)c1nc2cc3c(cc2s1)OCCO3 | 2.4 | 6.1* | -0.3 | 6.0* | 5.1 | x | 4.4* | 1.5
Cc1ccc2c(c1)N(C(=O)CCC(=O)NC1CCC(C)CC1)CCO2 (configuration not stated) | -0.1 | 2.2 | -0.9 | 0.0 | -0.5 | x | x | x
Cc1ccc(S(=O)(=O)Nc2cccc(-c3ccc(N4CCCCCC4)nn3)c2)cc1 | 0.2 | 1.0 | -0.7 | 4.9* | 5.8 | x | 7.5* | 4.2*
Cc1cccc(C(=O)Nc2ccc(NC(=O)c3cccc(C)c3)cc2)c1 | -1.3 | 0.6 | -1.9 | -0.9 | -0.3 | x | x | x
COCCNC(=O)C1(C)CCN(C(=O)COc2ccc(Cl)cc2Cl)C1 (configuration not stated) | x | 1.0 | -1.7 | 0.4 | -0.4 | x | x | x
CC(=O)c1ccccc1NC(=O)c1ccc2c(c1)NC(=O)C(C)S2 (configuration not stated) | -0.9 | 2.4 | -0.8 | 3.3 | 2.0 | x | x | x
CC1(C(=O)NS(=O)(=O)c2cccs2)CCN1C(=O)C1CCCCC1 (configuration not stated) | x | 0.4 | -0.6 | 0.3 | 1.2 | x | x | x
COc1cc(OC)c2c(-c3cccc(-c4ccc(NC(C)=O)cc4)c3)cc(=O)oc2c1 | -0.9 | -0.4 | -1.1 | 4.8* | 0.8 | x | 6.3* | -7.4
CNC(=O)[C@@H](NC(=O)[C@H](CC(C)C)[C@H](O)C(=O)NO)C(C)(C)C | x | -4.2 | -1.4 | -1.4 | -4.6 | x | x | x
CC1=C(C(=O)N2CCOCC2)CC(CC(=O)NC2CCCCC2)C(=O)N1Cc1ccc(C(C)(C)C)cc1 (configuration not stated) | 0.5 | -1.1 | -1.0 | -1.0 | -1.6 | x | x | x
COc1cc(C(=O)c2cc3c(cc2C)OCO3)cc(OC)c1OC | x | -1.2 | -1.5 | 6.5* | -0.6 | x | 12.8* | -8.9
Cc1ccc(C)c(Cn2nnc(C(=O)Nc3ccc4c(c3)OCCO4)c2N)c1 | 0.3 | -1.1 | -0.4 | 4.6* | 1.3 | x | 3.4 | 3.6*
CCOC(=O)c1ccc(NC(=O)N2CCc3ccccc32)cc1 | 1.7 | 5.5 | 0.7 | 4.8* | 18.5* | 1.9 | 10.8* | 7.9*
COc1ccccc1Cc1c(-c2ccc(Cl)cc2)nc2ccc(Br)cn12 | x | 1.1 | -0.1 | 5.5* | 4.0 | x | 6.3* | 4.3*
Cn1ncc([N+](=O)[O-])c1C(=O)N/N=C/c1c[nH]c2ccccc12 | 0.5 | 3.7 | -0.3 | -0.9 | 2.9 | -2.6 | x | x
CSc1ccccc1OCc1cc(C(=O)N2CCCC(C)C2)no1 (configuration not stated) | 1.7 | 3.7 | 0.1 | 6.5* | 12.0* | x | 8.3* | 4.0*
CCNc1nc(NCC)n2c(SCC(=O)Nc3ccccc3OC(F)F)nnc2n1 | 0.5 | -1.7 | -1.3 | 0.0 | -1.6 | x | x | x
CS(=O)(=O)c1cccc(C(=O)Nc2ccc(-c3nc4ccccc4[nH]3)cc2)c1 | -1.0 | -2.1 | -0.8 | 7.2* | -3.2 | x | 6.7* | -1.9
CCOC(=O)c1sc(N/N=C/c2cccc(C)c2)nc1C | 1.2 | 0.1 | -0.4 | 0.6 | 4.3 | 0.6 | x | x
COc1ccccc1NS(=O)(=O)c1cc(NC(=O)c2ccc(NC(C)=O)cc2)ccc1N1CCOCC1 | 1.6 | -1.4 | -1.4 | 7.0* | -4.3 | x | 10.5* | 0.3
COc1ccc(-c2coc3cc(O)ccc3c2=O)cc1O | 3.6 | 1.3 | 0.3 | 5.0* | 13.1* | 0.5 | 6.5* | 3.3*
SMILES | DAX1 inh-1 | hcDAF-12 act | ssDAF-12 act | DAX1 inh-2 | hgDAF12 agonist | Wee1 stabilizer | DAX1 conf | SF1 mutant ctr
COc1ccc(C(=O)O[C@@H]2CCC[C@@]3(C(=O)N(Cc4ccccc4)c4ccccc43)[C@H]2NC(=O)CCc2ccccc2)cc1OC | x | -4.0 | -1.0 | -0.2 | -2.3 | x | x | x
CCCCOCCCNC(=O)C[C@@H]1C[C@@]2(C(=O)OCC)CCC=C2N(Cc2ccc(Cl)cc2Cl)C1=O | x | 2.8 | -1.7 | -0.2 | 1.3 | x | x | x
Cc1cnc(Nc2nc3ccccc3o2)nc1C(=O)Nc1cccc(C(F)(F)F)c1 | -1.1 | -0.9 | -0.9 | -0.1 | 2.4 | -0.3 | x | x
O=C(/C=C/c1ccco1)Nc1ccccc1C(=O)O | x | 4.2 | 0.2 | 4.6* | 13.2* | 2.8 | 9.3* | 5.7*
COc1cc(F)ccc1-c1csc(C(NC(C)=O)c2ccccc2)n1 (configuration not stated) | x | -0.9 | -0.4 | 2.8 | 3.4 | x | x | x
O=CC(O)C1OC(=O)C(O)C1O (configuration not stated) | 3.3 | -2.2 | -2.0 | 0.1 | -1.8 | x | x | x
CC(C)(C)NC(=O)C(c1ccc(-c2ccccc2)cc1)n1c(=O)c(-c2ccccc2)nc2ccccc21 (configuration not stated) | x | -2.1 | -0.8 | -0.3 | -1.6 | x | x | x
COC(=O)[C@H]1C[C@@]2(O)CN(S(=O)(=O)c3ccc(C)cc3)C[C@@]2(OC(=O)NCc2ccc(OC)c(OC)c2)C[C@H]1C(=O)OC | 1.0 | -1.1 | -0.7 | 5.5* | 0.9 | x | 1.0 | -0.1
CCc1ccc(OCC(=O)O/N=C(\N)c2ccncc2)c(Br)c1 | 1.8 | 5.2 | 0.4 | 7.6* | 12.2* | x | 7.0* | 4.8*
O=C(Nc1ccc2ccccc2c1)c1cccnc1 | 2.2 | 2.8 | 0.0 | 4.7* | 8.2 | 1.9 | 11.2* | 7.7*
Cc1ccc(-c2cc(C(=O)N3CCCC3)no2)cc1 | -2.9 | 4.3 | -0.6 | 4.9* | 6.1 | -1.9 | 8.6* | 0.5
CCc1nnc(NC(=O)C2COc3ccccc3O2)s1 (configuration not stated) | 1.6 | 1.7 | -0.2 | 4.5* | 7.6 | -1.7 | 6.3* | 4.0*
c1ccc2cc(OCc3nc4ccccc4[nH]3)ccc2c1 | 2.6 | 3.9 | 0.0 | 4.8* | 10.8* | 6.4 | 14.7* | 7.6*
O=C(NC1CCCCC1)c1ccc2ccccc2c1 | 4.8* | 3.5 | -0.9 | 5.8* | 6.0 | x | 7.5* | 5.1*
COC(=O)C1=C(C(=O)OC)[C@@]2([C@@H](Cc3ccc(C)cc3)Nc3ccccc3)C=C[C@@H]1O2 | x | -4.2 | -2.5 | x | -10.9 | x | x | x

Screens as filed in PubChem.
